Five compounds from PubChem BioAssay can be followed below.

Molecules are shown by their SMILES. Calls of active or inactive are those of the source.

The nature of assay [1]: small molecules captured by biotinylated probe aFSTL3 – biochemical, small-molecule microarray, fluorescence 635/667, stem cell growth factor project, primary screen (AID 1064).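 Further: measures binding of the biotinylated anti-FSTL3 antibody to printed compounds.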 The note with it: higher = more signal.
Assay [2] in a line: binders from COS7 lysate, DM2A8 probe, primary screen, torsin A project, cell lysate, small-molecule microarray, fluorescence 635/667 (AID 1065). The settings on record: higher = more signal, COS7 lysate expressing mutant human TOR1A.
Assay [3] can be described thus: small molecules captured by biotinylated probe aFGF2 – biochemical, small-molecule microarray, fluorescence 635/667, stem cell growth factor project, primary screen (AID 1067).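 Further: measures binding of biotinylated aFGF2 protein to printed compounds on slides; z-score merges feature fluorescence and signal-to-noise across triplicate slides.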 The note with it: higher = more signal.
Assay [4] can be described thus: small molecules captured by biotinylated probe aFGF10 – biochemical, small-molecule microarray, fluorescence 635/667, stem cell growth factor project, primary screen (AID 1071).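 Further: score merges 667 nm spot intensity and signal to noise from triplicate slides.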 The note with it: higher = more signal.
Assay [5] addresses Neurogenic locus notch homolog protein 2 (Homo sapiens) (UniProt Q04721). Put plainly: small molecules binding Notch2 protein – biochemical, small-molecule microarray, 635 nm fluorescence, stem cell growth factors, primary screen (AID 1073). The note with it: higher = more signal.
In assay [6] the target is Pro-neuregulin-1, membrane-bound isoform (Homo sapiens) (UniProt Q02297). Put plainly: small molecules binding neuregulin-1 protein – biochemical, small-molecule microarray, fluorescence 635/667, psychiatric disease protein project, primary screen (AID 1075).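 Further: score combines 667 nm spot fluorescence with signal to noise.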 The note with it: NRG1 binding, 635 nm fluorescence, higher = more signal.
Pro-neuregulin-1, membrane-bound isoform (Homo sapiens), sequence (Q02297 whole entry, looked up, the tested form may be a part, canonical isoform): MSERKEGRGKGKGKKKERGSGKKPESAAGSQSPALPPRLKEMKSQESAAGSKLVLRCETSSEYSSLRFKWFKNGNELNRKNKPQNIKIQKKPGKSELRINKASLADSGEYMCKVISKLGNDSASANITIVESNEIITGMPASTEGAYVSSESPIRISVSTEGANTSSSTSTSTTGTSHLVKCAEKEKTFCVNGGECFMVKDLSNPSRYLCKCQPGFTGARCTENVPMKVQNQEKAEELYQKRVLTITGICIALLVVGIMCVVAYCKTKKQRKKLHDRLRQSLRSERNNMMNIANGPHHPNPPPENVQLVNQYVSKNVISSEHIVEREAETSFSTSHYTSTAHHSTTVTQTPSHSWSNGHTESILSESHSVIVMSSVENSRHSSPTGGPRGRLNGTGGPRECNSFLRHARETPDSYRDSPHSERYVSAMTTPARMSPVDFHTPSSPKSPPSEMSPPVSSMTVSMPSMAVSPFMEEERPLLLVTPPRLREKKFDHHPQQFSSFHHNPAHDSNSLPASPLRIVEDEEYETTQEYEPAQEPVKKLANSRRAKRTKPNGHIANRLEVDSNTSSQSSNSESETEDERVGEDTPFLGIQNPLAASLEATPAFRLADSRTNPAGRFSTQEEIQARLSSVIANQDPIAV
The test system of assay [7] is Neuregulin-1 EGF-like domain. Put plainly: small molecules binding NRG1 EGF domain – biochemical, small-molecule microarray, 635 nm fluorescence, primary screen (AID 1081).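 Further: binding of the protein to compounds printed on small-molecule microarray slides.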 The note with it: higher = more signal.
A short description of assay [8]: FRG1 expression reporter modulators in myotubes – cell-based, C2C12 myotubes, firefly/Renilla luciferase, luminescence, FRG1 inhibition for FSHD, primary screen (AID 1084). The settings on record: FRG1 promoter luciferase, higher = more signal, called active from +8 up or from −8 down.
Assay [9] in a line: small molecules captured by biotinylated probe aFST – biochemical, small-molecule microarray, fluorescence 635/667, stem cell growth factor project, primary screen (AID 1086).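 Further: score merges 667 nm fluorescence with signal-to-noise of each printed compound spot.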 The note with it: higher = more signal.
A short description of assay [10]: binders of probe aHhip on microarray, primary screen, stem cell growth factor project, biochemical, small-molecule microarray, fluorescence 635/667 (AID 1087).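 Further: score merges spot fluorescence at 667nm with spot signal to noise ratio.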 The settings on record: higher = more signal.
Assay [11] has as its system PRMT1 (protein arginine N-methyltransferase 1). Put plainly: small molecules binding arginine methyltransferase PRMT1 – biochemical, small-molecule microarray, 635 nm fluorescence, primary screen (AID 1088).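 Further: binding of Prmt1 protein to compounds spotted on small-molecule microarray slides.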 The note with it: higher = more signal.
Assay [12] can be described thus: growth effects on S. cerevisiae YJM789 – YJM789 clinical isolate, OD600, 24 h, basal, primary screen (AID 1089).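 Further: growth of clinical yeast isolate S. cerevisiae YJM 789 seeded 1000 cells per well; test concentration not given here.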 The note with it: higher = more signal, called active from +8 up or from −8 down.
The nature of assay [13]: S. pombe growth modifiers, basal conditions – strain 972, OD600, 24 h, no modulator, primary screen (AID 1090).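 Further: basal condition with compound alone and no growth modifier present; test concentration not given here.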 The settings on record: S. pombe 972 growth, higher = more signal, called active from +8 up or from −8 down.
Assay [14] in a line: budding yeast growth modifiers under rapamycin – strain BY4716, OD600, 96 h, primary screen (AID 1091). Further: test concentration not given here. The note with it: S. cerevisiae BY4716 + rapamycin, higher = more signal, called active from +8 up or from −8 down.
For assay [15], the target named is Torsin-1A-interacting protein 2 (Homo sapiens) (UniProt Q8NFQ8). Put plainly: small molecules binding lysate-expressed LULL1 – cell lysate, human LULL1 lysate, 635/667 nm fluorescence, primary screen (AID 1092).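 Further: probe is lysate of COS7 cells overexpressing human LULL1; score merges per-feature 667 nm fluorescence with signal-to-noise.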 The settings on record: small-molecule microarray, hLULL1 lysate binding, 635 nm fluorescence; higher = more signal.
Torsin-1A-interacting protein 2 (Homo sapiens), sequence (Q8NFQ8 whole entry, looked up): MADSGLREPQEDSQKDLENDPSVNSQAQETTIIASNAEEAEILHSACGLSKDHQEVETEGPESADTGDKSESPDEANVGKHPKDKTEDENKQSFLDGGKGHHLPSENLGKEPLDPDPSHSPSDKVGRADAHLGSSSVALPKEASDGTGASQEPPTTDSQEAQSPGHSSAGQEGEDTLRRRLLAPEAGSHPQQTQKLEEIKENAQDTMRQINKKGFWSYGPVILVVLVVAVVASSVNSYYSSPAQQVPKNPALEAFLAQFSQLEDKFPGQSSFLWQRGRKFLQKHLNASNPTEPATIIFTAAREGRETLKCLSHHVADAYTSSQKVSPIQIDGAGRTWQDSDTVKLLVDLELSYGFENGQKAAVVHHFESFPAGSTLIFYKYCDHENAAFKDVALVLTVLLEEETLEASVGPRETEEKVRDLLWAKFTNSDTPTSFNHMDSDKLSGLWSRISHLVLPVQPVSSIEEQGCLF
The nature of assay [16]: optical density change of DRC41 E. coli – strain DRC41, OD650, 24 h, E. coli filamentation project, primary screen (AID 1093).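 Further: MC1000 strain lacking acrAB efflux and sulA so SOS filamentation is blocked; test concentration not given here.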 The settings on record: E. coli DRC41 growth, higher = more signal, called active from +8 up or from −8 down.
Assay [17] is described as follows: probe aLefty2 binding to arrayed compounds – biochemical, biotinylated probe, 635/667 nm fluorescence, primary screen (AID 1094).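 Further: score merges spot fluorescence near 667 nm with spot signal-to-noise ratio.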 The note with it: small-molecule microarray, higher = more signal.
In assay [18] the test system is Noggin (protein binding on small-molecule microarray). Put plainly: small molecules binding Noggin protein – biochemical, 635/667 nm fluorescence, primary screen (AID 1095).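 Further: score merges 667 nm feature fluorescence with signal to noise over triplicate slides.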 The settings on record: 635 nm fluorescence, higher = more signal.
The target of assay [19] is Neurogenic locus notch homolog protein 3 (Homo sapiens) (UniProt Q9UM47). Put plainly: small molecules binding NOTCH3 protein – biochemical, 635/667 nm fluorescence, primary screen (AID 1096). The note with it: small-molecule microarray, 635 nm fluorescence, higher = more signal.
The nature of assay [20]: probe aEGFR binding to arrayed compounds – biochemical, biotinylated probe, 635/667 nm fluorescence, primary screen (AID 1097).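 Further: probe is a biotinylated anti-EGFR antibody binding compounds printed on slides; score combines fluorescence near 667 nm and signal to noise of each spot.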 The note with it: small-molecule microarray, higher = more signal.

Neurogenic locus notch homolog protein 2 (Homo sapiens), sequence (Q04721 whole entry, looked up, canonical isoform): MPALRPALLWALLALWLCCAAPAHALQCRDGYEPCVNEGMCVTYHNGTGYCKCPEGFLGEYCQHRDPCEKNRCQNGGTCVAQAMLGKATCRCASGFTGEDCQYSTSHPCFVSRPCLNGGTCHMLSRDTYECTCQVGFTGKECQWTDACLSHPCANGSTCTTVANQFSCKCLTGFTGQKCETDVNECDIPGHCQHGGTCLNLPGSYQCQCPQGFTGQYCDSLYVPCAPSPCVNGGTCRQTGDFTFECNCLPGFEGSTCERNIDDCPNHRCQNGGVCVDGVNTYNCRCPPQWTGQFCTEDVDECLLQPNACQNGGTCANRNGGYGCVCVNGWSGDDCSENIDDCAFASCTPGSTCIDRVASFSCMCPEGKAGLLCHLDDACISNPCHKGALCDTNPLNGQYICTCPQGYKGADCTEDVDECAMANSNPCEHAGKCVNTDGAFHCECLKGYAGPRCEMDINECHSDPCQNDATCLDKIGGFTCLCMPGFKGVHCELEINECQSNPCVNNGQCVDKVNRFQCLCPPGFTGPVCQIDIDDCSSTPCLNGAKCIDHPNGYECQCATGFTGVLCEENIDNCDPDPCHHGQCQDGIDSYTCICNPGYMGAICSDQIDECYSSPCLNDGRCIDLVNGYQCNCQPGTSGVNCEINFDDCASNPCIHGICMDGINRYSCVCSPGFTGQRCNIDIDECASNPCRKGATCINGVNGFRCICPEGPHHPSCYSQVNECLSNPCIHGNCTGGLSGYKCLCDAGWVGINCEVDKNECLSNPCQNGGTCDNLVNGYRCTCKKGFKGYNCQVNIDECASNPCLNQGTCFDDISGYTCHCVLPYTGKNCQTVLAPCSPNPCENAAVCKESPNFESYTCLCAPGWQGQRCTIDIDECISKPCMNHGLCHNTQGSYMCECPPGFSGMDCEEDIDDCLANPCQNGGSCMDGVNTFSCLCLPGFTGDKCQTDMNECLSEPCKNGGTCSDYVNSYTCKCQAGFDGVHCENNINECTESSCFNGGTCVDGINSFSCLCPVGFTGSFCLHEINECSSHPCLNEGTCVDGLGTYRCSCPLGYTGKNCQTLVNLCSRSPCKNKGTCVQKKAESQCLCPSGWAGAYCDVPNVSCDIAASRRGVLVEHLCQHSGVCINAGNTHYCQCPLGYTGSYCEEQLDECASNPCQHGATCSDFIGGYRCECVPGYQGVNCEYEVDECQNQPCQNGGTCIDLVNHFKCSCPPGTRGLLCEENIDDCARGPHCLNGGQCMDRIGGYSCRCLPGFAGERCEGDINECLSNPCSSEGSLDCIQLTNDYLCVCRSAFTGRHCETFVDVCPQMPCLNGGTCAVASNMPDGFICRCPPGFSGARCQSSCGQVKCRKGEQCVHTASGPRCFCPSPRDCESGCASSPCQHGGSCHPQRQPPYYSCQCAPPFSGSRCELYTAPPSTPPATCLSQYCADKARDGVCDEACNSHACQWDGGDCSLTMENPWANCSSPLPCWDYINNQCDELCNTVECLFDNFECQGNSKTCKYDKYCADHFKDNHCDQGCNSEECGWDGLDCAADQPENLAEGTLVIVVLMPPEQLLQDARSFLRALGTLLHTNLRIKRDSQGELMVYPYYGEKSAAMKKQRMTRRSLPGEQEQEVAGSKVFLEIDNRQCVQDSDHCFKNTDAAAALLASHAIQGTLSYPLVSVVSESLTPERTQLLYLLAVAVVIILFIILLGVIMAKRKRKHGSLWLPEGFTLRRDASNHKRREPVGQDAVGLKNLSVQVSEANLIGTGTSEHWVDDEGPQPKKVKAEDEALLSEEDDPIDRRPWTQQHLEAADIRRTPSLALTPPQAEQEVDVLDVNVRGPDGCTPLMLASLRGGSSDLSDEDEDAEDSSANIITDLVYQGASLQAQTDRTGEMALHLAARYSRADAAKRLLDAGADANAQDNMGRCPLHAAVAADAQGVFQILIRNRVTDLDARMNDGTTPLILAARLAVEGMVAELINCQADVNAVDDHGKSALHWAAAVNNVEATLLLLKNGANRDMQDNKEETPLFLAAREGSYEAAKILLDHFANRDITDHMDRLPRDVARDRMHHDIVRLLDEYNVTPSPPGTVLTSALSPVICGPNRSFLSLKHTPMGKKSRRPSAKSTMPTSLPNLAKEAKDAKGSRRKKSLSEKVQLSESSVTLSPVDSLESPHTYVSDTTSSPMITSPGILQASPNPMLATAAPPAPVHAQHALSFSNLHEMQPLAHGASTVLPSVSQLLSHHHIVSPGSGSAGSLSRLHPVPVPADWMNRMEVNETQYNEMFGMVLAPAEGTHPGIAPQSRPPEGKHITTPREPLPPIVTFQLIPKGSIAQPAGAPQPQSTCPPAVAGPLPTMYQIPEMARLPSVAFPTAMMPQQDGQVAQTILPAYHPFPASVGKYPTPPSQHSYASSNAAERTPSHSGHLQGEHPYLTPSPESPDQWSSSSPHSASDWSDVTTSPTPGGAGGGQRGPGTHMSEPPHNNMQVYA

Turning to `C[N+](C)(C)CCCCCCNC(=O)[C@H]1C[C@H]2C(=O)N[C@@H](Cc3ccccc3)C(=O)N2[C@H]1c1ccc(O)cc1`, the composite z-score was 0.18 in assay [1]; 0.375 in assay [2]; -0.0853 in [3]; 0.316 in [4]; 0.224 in [5]; 0.736 in assay [6]. The composite z-score in assay [7] was 1.21; in assay [9], -0.0859; in assay [10], 0.0373; in [11], 1.53; in assay [15], 2.56; in assay [17], -0.0769. For the same compound, the composite z-score in [18] is 1.18; in assay [19], 0.98; in assay [20], -0.136. The z-score in [8] was 2.26 (inactive); in assay [12], -0.327 (inactive); in [13], 0.162 (inactive); in assay [14], 0.0818 (inactive); in assay [16], 0.441 (inactive).
As to `COc1ccc(NC(=O)O[C@H]2[C@H](OC(=O)Nc3ccccc3)[C@H](OC(=O)Nc3ccccc3)[C@@H](OC)O[C@@H]2CO)cc1`, the composite z-score in [1] worked out at 0.474; in assay [2], 1; in [3] it was 0.338; in assay [4], 1.19; in assay [5], 1.15; in [6], 1.61. The composite z-score in assay [7] was determined as 1.25; in assay [9] it was 0.803; in assay [10] it was 0.281; in assay [11], 1.55; in assay [15] it was 2.66; in [17], 0.31. Moreover, the composite z-score in assay [18] is 0.691; in assay [19], 0.989; in assay [20], 0.644. Besides, the z-score was -0.742 (inactive) in assay [8]; 0.855 (inactive) in [12]; 0.887 (inactive) in assay [13]; 3.25 (inactive) in [14]; -0.873 (inactive) in assay [16].
For the compound `COc1cccc(/C=C/C=O)c1`, the composite z-score in assay [1] was 0.278; in assay [2], 0.187; in assay [3], 0.0726; in assay [4], 0.505; in [5], 0.367; in [6], -0.437. Besides, the composite z-score in [7] was -0.443; in assay [9] it was 0.375; in assay [10] it was 0.57; in assay [11], 0.247; in assay [15], 0.205; in assay [17] it was 0.226. Also, the composite z-score in [18] turned out to be 0.137; in assay [19], 0.181; in assay [20] it was 0.198. Moreover, the z-score in assay [8] was 1.02 (inactive); in [12] it was 1.95 (inactive); in assay [13], -13.2 (active); in [14] it was -0.144 (inactive); in assay [16], -0.283 (inactive).
Turning to `COc1ccc(CCNC(=O)[C@@H]2c3ccccc3C(=O)N(Cc3cc(C(F)(F)F)cc(C(F)(F)F)c3)[C@H]2c2ccc(CO)cc2)cc1`, the composite z-score in [1] is 0.0967; in assay [2] it was -0.138; in assay [3], -0.123; in assay [4] it was -0.0803; in [5] it was -0.181; in [6], 0.568. Further, the composite z-score in [7] is 0.993; in [9], -0.135; in [10] it was -0.236; in assay [11] it was 1.41; in [15], 2.16; in [17] it was -0.237. The composite z-score in [18] is 1.07; in [19] it was 0.365; in assay [20] it was -0.167. The z-score in [8] is -0.188 (inactive); in assay [12], 0.279 (inactive); in assay [13], -0.381 (inactive); in assay [14], 0.848 (inactive); in assay [16] it was -0.0332 (inactive).
As for `COc1ccc(NC(=O)O[C@H]2[C@H](OC(=O)Nc3ccccc3)[C@@H](OC(=O)Nc3ccccc3)[C@@H](OC)O[C@@H]2CO)cc1`, the composite z-score was -0.279 in [1]; 0.672 in [2]; -0.017 in assay [3]; 1.27 in assay [4]; 0.754 in assay [5]; 1.6 in assay [6]. Besides, the composite z-score in assay [7] was 1.26; in [9], 0.23; in [10] it was -0.0618; in assay [11] it was 1.55; in [15], 3.27; in assay [17], -0.0666. For the same compound, the results for the composite z-score in assay [18], in assay [19] and in [20] were 1.62, 0.822 and -0.0054, respectively. The z-score in assay [8] is 0.329 (inactive); in [12], 2.09 (inactive); in assay [13], -0.0554 (inactive); in [14] it was -0.758 (inactive); in [16], -0.633 (inactive).
